# From ChEMBL document CHEMBL3988442, “University of Dundee, Small-Polar-MMV Screening Library” (2021)
# About 13,000 (27%) of roughly 48,000 compounds showed an effect of 50% or more. This is one part of the list.
# Test system: Wolbachia pipientis
# Test: Anti-Wolbachia Cell-Based Screen
# Assay type: functional
# Parameters: scale not given: in the data most compounds retested in dose-response had high values
# Conditions: 5 µM
row,SMILES,Percent Effect
1,CC(Cn1cccn1)NCc1nc(-c2cccs2)no1 (stereo not given),-0.9937%
2,Cn1cc(CN2CCC3(CC2)C(=O)Nc2ccccc23)cn1.O=C(O)C(F)(F)F,-7.765%
3,CN(C)C(=O)CN1CCOCC2(C1)CN(c1ncccn1)CCO2.O=C(O)C(F)(F)F (stereo not given),101.1%
4,Cc1ccc(C(=O)N2C[C@H](N3CCOCC3)[C@@H]3OCCC[C@@H]32)cn1.O=C(O)C(F)(F)F.O=C(O)C(F)(F)F,103.6%
5,CCc1cc(CNCc2ccccc2N(C)C2CCN(C)CC2)on1,10.76%
6,O=C(Cc1ccc(O)c(F)c1)N1CCN(CC2CC2)[C@@H]2CS(=O)(=O)C[C@@H]21,-17.2%
7,CN1CCOC(CN(C(=O)CN2CCCC2=O)c2nccs2)C1 (stereo not given),101.5%
8,CC(=O)C1(c2ccccc2)CCN(C(=O)C2CNCCO2)CC1 (stereo not given),2.674%
9,CC(C)c1cc(CN2CCN(c3cccnc3)CC2)n(C)n1,9.429%
10,Cc1ccc(CN2C[C@H]3OC(=O)N(Cc4ccccn4)[C@H]3C2)o1,4.449%
11,Cn1c(=O)n(C)c2cc(C3SCC(=O)Nc4ccsc43)ccc21 (stereo not given),27.99%
12,CNC(=O)[C@@H]1C[C@H]2CN(c3ncccn3)C[C@H]2N1C(C)C.O=C(O)C(F)(F)F.O=C(O)C(F)(F)F,-5.727%
13,CNCC[C@H]1CC(C)(C)Oc2ccc(C)cc21,99.82%
14,CN(C)c1cc(C2CCCNC2)ccn1.Cl.Cl (stereo not given),113.5%
15,O=c1c2ccccc2cnn1Cc1cncn1C1CC1,94.68%
16,O=C1N(Cc2ccccn2)C[C@H]2CN(C3CCC3)CCN12,-6.605%
17,CNC(=O)[C@H]1C[C@@H]2CCN(Cc3ccncc3)C[C@H]2O1.O=C(O)C(F)(F)F.O=C(O)C(F)(F)F,103.5%
18,Cc1cc(C(=O)N[C@H]2COC[C@@H]2N2CCOCC2)c2ccc(F)cc2n1,-11.09%
19,Cc1nc(O)cc(CN2CC=C(c3cnn(-c4ccccc4)c3)CC2)n1,3.563%
20,O=C(NCCc1ccncc1)[C@H]1CC[C@@H]2[C@@H](CCN2CC2CC2)O1.O=C(O)C(F)(F)F.O=C(O)C(F)(F)F,1.654%
21,CN(Cc1ccccn1)C1CCC[C@@H]2CN(CC3CC3)C[C@H]12.O=C(O)C(F)(F)F.O=C(O)C(F)(F)F (stereo not given in full),-32.78%
22,O=C(O)C(F)(F)F.O=C(O)C(F)(F)F.O=C(O)C(F)(F)F.O=C1N(c2cccnc2)CCC12CCCN(Cc1cccnc1)C2 (stereo not given),-3.646%
23,CCn1cncc1Cn1ncc2ccccc2c1=O,88.95%
24,O=C(O)C(F)(F)F.O=C(O)C(F)(F)F.O=C1N(c2ccsc2)CCC12CCCN(Cc1cccnc1)C2 (stereo not given),4.008%

row,SMILES,Percent Effect
1,Cc1ccc(N2CC[C@@H]3[C@@H]2CCN3Cc2ccsc2)nn1.O=C(O)C(F)(F)F.O=C(O)C(F)(F)F,101.6%
2,CC(Cn1cccn1)NCC(=O)NC1CCOCC1 (stereo not given),1.6%
3,CN(C)c1ncc2c(c1C(=O)O)CCN(Cc1ccco1)C2.O=C(O)C(F)(F)F.O=C(O)C(F)(F)F,87.52%
4,O=C(NCc1ccccn1)[C@@]12CCO[C@@H]1CCN(C1CCCC1)C2.O=C(O)C(F)(F)F.O=C(O)C(F)(F)F,86.28%
5,CCc1cc(CN(C)C(=O)CN2CC(c3ccccc3)CC2=O)on1 (stereo not given),-7.018%
6,Cl.O=C(NCC1CCCCC1)N1C[C@@H]2C[C@H]1CN2,-10.23%
7,Cc1ccccc1CC(=O)N1C[C@@H](O)[C@H](N2CCN(C)CC2)C1,176.4%
8,Cc1noc([C@]23COC[C@H]2CN(Cc2cc(C)on2)C3)n1.O=C(O)C(F)(F)F,2.509%
9,Cc1cccc(CN2CC[C@@H]3[C@@H]2CCN3C(=O)c2ccno2)n1.O=C(O)C(F)(F)F.O=C(O)C(F)(F)F,-0.9424%
10,O=C(NCc1ccccn1)[C@@H]1COC[C@H]2CNC[C@H]21,-0.4259%
11,CC(C)(C)n1ncc2c1NC(=O)CSC2c1ccc2c(c1)OCCO2 (stereo not given),117.6%
12,CNC(=O)[C@@H]1C[C@H]2CN(Cc3c(C)noc3C)C[C@H]2N1C(C)C.O=C(O)C(F)(F)F.O=C(O)C(F)(F)F,-23.54%
13,O=S(=O)(c1cccc(Cl)c1)N1C[C@@H]2CCN[C@@H]2C1,-5.104%
14,CC(C)CNC(=O)[C@H]1C[C@@H]2CN(Cc3cccnc3)C[C@H]1O2.O=C(O)C(F)(F)F.O=C(O)C(F)(F)F,1.995%
15,Cc1noc(C)c1CN1CCO[C@H]2CN(CC3CC3)C[C@H]21.O=C(O)C(F)(F)F.O=C(O)C(F)(F)F,-4.425%
16,Cc1noc(C)c1CN1C[C@H]2CN(Cc3cccc(F)c3)C[C@H]2C1.O=C(O)C(F)(F)F.O=C(O)C(F)(F)F,97.06%
17,CC[C@H]1CN2CC[C@H]1C[C@@H]2CNCc1ccc(OC(F)(F)F)cc1,-1.711%
18,FC1(F)CCNCC12CCN(c1cccnc1)C2.O=C(O)C(F)(F)F.O=C(O)C(F)(F)F (stereo not given),-21.44%
19,Cn1cc(CN2CC[C@H]3CO[C@H](CNc4ncccn4)[C@H]3C2)cn1.O=C(O)C(F)(F)F.O=C(O)C(F)(F)F,-23.96%
20,CNC(=O)[C@H]1C[C@@H]2CN(Cc3c(C)noc3C)C[C@@H]2N1C(C)=O.O=C(O)C(F)(F)F,-32.47%
21,Cc1cccc(CN2CCC3(CCCN(CC(=O)N(C)C)C3)C2)n1.O=C(O)C(F)(F)F (stereo not given),2.241%
22,O=C(O)C(F)(F)F.O=C(O)C(F)(F)F.O=C1N(c2cccnc2)CCC12CCCN(Cc1ccoc1)C2 (stereo not given),-1.124%
23,O=C(c1cccc(-n2cnnn2)c1)N1CCC2(CC1)OCCO2,106.4%
24,Cc1nc(CC(=O)N2CCCC[C@H](N(C)C)C2)cs1,105.8%

row,SMILES,Percent Effect
1,CN1C(=O)CC2(CCNCC2)c2ccccc21,-12.38%
2,Cc1cnn(CC(C)NCCc2cccs2)c1 (stereo not given),11.98%
3,CC[C@@H]1N(Cc2ccncc2)CCC[C@]12CCC(=O)N2C.O=C(O)C(F)(F)F.O=C(O)C(F)(F)F,105.4%
4,O=C(O)C(F)(F)F.O=C(O)C(F)(F)F.O=C(O)C(F)(F)F.c1cnc(NC[C@H]2OC[C@@H]3CCN(Cc4nccs4)C[C@@H]32)nc1,101%
5,O=C(CCc1nccs1)N1CCC(C(=O)O)(c2ccccc2)CC1,4.146%
6,Cc1cccc(CN2CC[C@@H]3[C@@H]2CCN3C(=O)c2cnoc2C)n1,-2.884%
7,COc1ccc(CNC(C)Cn2cccn2)cc1OC (stereo not given),104.4%
8,Cc1cccc(CN2CC[C@H]3OCC[C@@]3(C(=O)N3CCCO3)C2)n1.O=C(O)C(F)(F)F.O=C(O)C(F)(F)F,104.8%
9,CN(C)C(=O)COC[C@H]1CC[C@@H]2[C@@H](CCN2Cc2ccccn2)O1.O=C(O)C(F)(F)F.O=C(O)C(F)(F)F,-0.6188%
10,CN(C)C[C@]12COC[C@H]1CN(Cc1ccc3ccccc3n1)C2.O=C(O)C(F)(F)F.O=C(O)C(F)(F)F.O=C(O)C(F)(F)F,-5.05%
11,CCN1CCC2(CCC1=O)CN(c1ccnc(SC)n1)CCN2C (stereo not given),-2.766%
12,CNCc1cn(C[C@H]2C[C@@H]3CCN2C[C@@H]3C(=O)NC2CCCCC2)nn1,-0.1027%
13,O=C(C1CCC1)N1CCC2(CC1)CNCCO2,-23.25%
14,CCCN1CCN(C(=O)c2cncnc2C)[C@H]2CS(=O)(=O)C[C@H]21,18.46%
15,Cc1ccc(CN2CCC3(CC2)C(=O)N(C)c2ccccc23)s1.O=C(O)C(F)(F)F,-4.693%
16,CCCN1CCN(C(=O)c2ccc(Cl)cn2)[C@H]2CS(=O)(=O)C[C@H]21,7.172%
17,CCOCC(O)CN1CCN(C(=O)Cc2ccc3c(c2)CCO3)CC1 (stereo not given),-9.69%
18,CCS(=O)(=O)NC[C@]12COC[C@H]1CN(Cc1ccccn1)C2.O=C(O)C(F)(F)F.O=C(O)C(F)(F)F,3.316%
19,Clc1ccc(-n2nnnc2C2(NCc3ccco3)CCCCC2)cc1,73.59%
20,c1ccc(CNc2ncc(CN3CC[C@H]4CC[C@@H](C3)N4)cn2)cc1,-14.93%
21,O=C(Nc1cccnc1)[C@H]1COC[C@H]2CN(C3CCCC3)C[C@H]21.O=C(O)C(F)(F)F.O=C(O)C(F)(F)F,10.99%
22,Cc1cc(CN2C[C@@H]3COC[C@]3(CNC(=O)N(C)C)C2)no1.O=C(O)C(F)(F)F,-12.05%
23,COc1cc(C2SCC(=O)Nc3ccsc32)cc(OC)c1O (stereo not given),-0.1259%
24,COCCN1CCCC12CCCN(c1ncccn1)C2 (stereo not given),-3.4%

row,SMILES,Percent Effect
1,Cc1noc(C)c1CN1C[C@H](OCC2CC2)[C@H]2OCCC[C@H]21.O=C(O)C(F)(F)F,2.314%
2,Cc1nc(CN2CCO[C@H]3[C@@H](OCc4ccccn4)CC[C@@H]32)cs1.O=C(O)C(F)(F)F.O=C(O)C(F)(F)F,8%
3,CC(=O)N1CCC(CCNC(C)Cc2ccc(F)cc2)CC1 (stereo not given),3.455%
4,COc1c(CNCCc2c[nH]c3ccccc23)c(C(C)C)nn1C,95.04%
5,CC(C)c1nc(C2CCCNC2)no1.Cl (stereo not given),-31.86%
6,CCOC(=O)[C@@H]1[C@@H](c2ccccc2)CN2CCNC[C@H]12,118.8%
7,Cc1nnc([C@@H]2CC[C@@H]3[C@@H](CCN3Cc3ccccn3)O2)o1.O=C(O)C(F)(F)F.O=C(O)C(F)(F)F,-6.583%
8,c1ccc(O[C@@H]2CC[C@H]3[C@H]2OCCN3Cc2ccsc2)nc1,-6.73%
9,CN1C(=O)C2(CCNCC2)c2cc(F)ccc21.Cl,-10.96%
10,COc1cccc(CC(C)NCC(=O)Nc2ccccc2C)c1 (stereo not given),0.2022%
11,COc1ccc(F)cc1C(=O)C1CCCN(Cc2ccc(C)s2)C1 (stereo not given),-15.99%
12,COCC(=O)NC[C@H]1C[C@@H]2CCN1C[C@@H]2c1cc(-c2cccs2)nn1C,-7.322%
13,COC(=O)c1ccc(C2SCC(=O)Nc3ccsc32)cc1 (stereo not given),-2.415%
14,Cc1n[nH]c(C)c1CC(=O)N1CCCN(C)C2(CCN(C)CC2)C1,0.449%
15,Cc1cccc2cc(CN3CCCN4CCC[C@H]4C3)c(=O)[nH]c12,-11.16%
16,Cc1cccc(CN2C(=O)CCC23CCNCC3)n1.O=C(O)C(F)(F)F.O=C(O)C(F)(F)F,115.6%
17,Cc1ccc2c(n1)N(C)CCN(CCN1CCCC1)C2.O=C(O)C(F)(F)F.O=C(O)C(F)(F)F.O=C(O)C(F)(F)F,31.59%
18,O=C(Nc1cccnc1)[C@@H]1C[C@H]2OCC[C@H]2N(Cc2ccsc2)C1.O=C(O)C(F)(F)F.O=C(O)C(F)(F)F,-12.16%
19,O=C(O)C(F)(F)F.O=C(O)C(F)(F)F.c1cnc(NC[C@H]2OC[C@@H]3CCN(Cc4ccsc4)C[C@@H]32)nc1,103.6%
20,Cc1c(C2SCC(=O)Nc3c2cnn3C(C)(C)C)cnn1C (stereo not given),122.6%
21,Fc1cnc(N2CC3(CCN(CC4CC4)C3)C2)nc1.O=C(O)C(F)(F)F,6.625%
22,Cc1cc(CN2CC[C@H]3OCC[C@@]3(C(=O)N3CCOCC3)C2)no1,107.8%
23,Cc1nc(CN2CC[C@H]3C[C@H](c4ccncn4)O[C@@H]3C2)cs1,0.4652%
